Inconclusive results are not listed. Where a call stands in place of a potency, no number is given. Active and inactive are the calls of the source. The call rests on the fitted dose curve; in most records, active means well fitted activation curve with a large enough effect in the repeat runs; inconclusive means weak or mixed curves; inactive means flat fitted curve, though single readings scatter.

The experiment can be described thus: Caspase-3/7 induction in HepG2 cells by small molecules, qHTS assay (AID 1346978). Further: nearly all actives have a fitted effect of over 15% in size. The settings on record: HepG2 caspase-3/7 activation, Caspase-Glo luminescence, 17 h; series mostly up to 92.4 µM; caspase activation: at the top concentration. In a few lines: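 Wild-type HepG2 cells, 2,000/well, settled 5 hr at 37 C and 5% CO2, then compound-treated for 17 hr; caspase-3/7 activity read by luminescent Caspase-Glo 3/7 after 30 min at room temperature.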
(In qHTS, concentration-response curves come from the screen itself.)
Consider `CC(C)CCOC(=O)c1ccc(N(C)C)cc1`, for which the “caspase activation” value was -3.17% [at 42.5 µM] (inactive). Still for that read-out and setting: in the case of `CC(C)(C)NCC(O)COc1ccccc1OCC1CCCO1` (configuration not stated) it was 0.374% [at 42.5 µM] (inactive).

On to `CC1COC(=O)O1` (configuration not stated), for which the Potency result was “inactive”. On the same count and under the same terms, in the case of `C=CC(=O)OCCCCCCOC(=O)C=C` it was “inactive”. As to `CCN1CCCC1CNC(=O)c1cc(S(=O)(=O)CC)c(N)cc1OC` (configuration not stated), the “caspase activation” value was -1.63% [at 42.5 µM] (inactive). Still for that read-out and setting: for `CCCCN(CCO)CCCC` the value was 0.161% (inactive); for `CC(=O)CC(C)=O`, -1.35% (inactive).

`O`: the Potency entry was “inactive”.

Regarding `CCOC(=O)C(C)C(C)=O` (configuration not stated), the “caspase activation” value was -0.488% (inactive).

As to `CC(=O)Nc1ccc(C(=O)CCl)cc1`, the Potency entry was “inactive”. The same measure, in the same setting: in the case of `COC(=O)/C=C/c1ccccc1` it was “inactive”. Consider `C[N+]1([O-])CCOCC1`, for which the “caspase activation” value was 0.0244% (inactive). Take `CCN(CC)C(=O)Nc1ccc(OCC(O)CNC(C)(C)C)c(C(C)=O)c1` (configuration not stated): the “caspase activation” value is 0.0364% [at 42.5 µM] (inactive).

For the compound `Cc1cc(C(C)(C)C)c(O)c(C(C)(C)C)c1`, the Potency result was “inactive”. The same measure, in the same setting: in the case of `CCOc1ccccc1C(N)=O` it was “inactive”; in that of `O=C(O[C@@H]1Cc2c(O)cc(O)cc2O[C@@H]1c1cc(O)c(O)c(O)c1)c1cc(O)c(O)c(O)c1`, “inactive”. Consider `O=C1CC2(CCCC2)CC(=O)N1CCCCN1CCN(c2ncccn2)CC1`, for which the Potency entry was “inactive”.

The record behind these values is PubChem BioAssay (Tox21).
